# From PubChem BioAssay (NCI)
# About 83,000 compounds went through this panel and 20% of them were active in at least one assay; those are over-represented in the sample as a whole.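 Cell lines were cultured in 96-well plates, exposed to a single compound concentration, and assessed for percent growth 48 hours later.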 A number with no mark means an inactive call. Active and inactive are the calls of the source. The calls were made as follows: active = growth percent below 10; inactive = the rest.
# Test system: SR leukemia
# Assay: NCI-60 one-dose screen, 48 h (100 = growth as untreated, 0 = no growth, -100 = all killed)
# Conditions: 10 µM unless noted
row,SMILES,growth
1,CCNc1cc2c(cc1Br)-c1ccccc1C2=O,91.6%
2,Cn1cc(-c2noc(-c3cn(C)c4ncccc34)n2)c2cc(Cl)ccc21,82.2%
3,N#Cc1ccc(-c2ccc(COc3ccc(CC4SC(=O)NC4=O)cc3)cc2)cc1 (centres undefined),45.1%
4,O=C(N[C@@H]1CCCc2ccccc21)[C@H](CCC(=O)N1CCN(C2CCCCC2)CC1)N1C(=O)[C@@H](N2C(=O)OC[C@@H]2c2ccccc2)[C@H]1/C=C/c1ccccc1,-25.1% (active)
5,CCOC(=O)/C(C#N)=C(\C)CCc1ccccc1,153%
6,COc1ccc(C(=O)CSc2nccc(Nc3ccc(C(=O)O)cc3)n2)cc1,91.4%
7,O=C(NCCCCCCCNC(=O)OCc1ccc2c(Cl)cc(Cl)c(O)c2n1)OCc1ccc2c(Cl)cc(Cl)c(O)c2n1,6.26% (active)
8,CCN(CCO)CCC(=O)c1ccc([N+](=O)[O-])cc1,107%
9,CCOC(=O)COc1c(C)cc(SSc2cc(C)c(OCC(=O)OCC)c(C)c2)cc1C,90.9%
10,CC(C)C1=NOC(=O)C1=Cc1cn(-c2ccco2)nc1-c1ccccc1,-2.02% (active)
11,CCOC(=O)Nc1ccc2c(c1)/C(=N\NC(=S)NC)c1ccccc1-2,63.9%
12,COc1ccc(/C=C(/C(=O)c2ccc(Cl)cc2)C(=O)C(F)(F)F)cc1,76.2%
13,O=[N+]([O-])c1cccc(N=NNc2cccc([N+](=O)[O-])c2)c1,95.1%
14,COc1ccc2c(c1)c(-c1noc(-c3cn(C)c4ncc(F)cc34)n1)cn2C,83.8%
15,CCn1cc(-c2ccnc(NCCNS(=O)(=O)c3cccc4ccccc34)c2)c(-c2cccc(O)c2)n1,74.9%
16,Cc1ccc(-c2cc(O)c(-c3ccc(C)cc3C)cc2O)c(C)c1,7.1% (active)
17,CCc1ccc(-c2ccc(COc3ccc(CC4SC(=O)NC4=O)cc3)cc2)cc1 (centres undefined),45.9%
18,CCCn1ccnc1C(O)c1ccc(OCc2ccccc2)c(OC)c1 (centres undefined),96.1%
19,O=C(Nc1cc(F)cc2cccnc12)c1cnc(N2CCNCC2)cn1,29.5%

row,SMILES,growth
1,O=C(CCCSc1nc(-c2ccccc2)cc(-c2ccccc2)n1)NO,1.05% (active)
2,O=C(CCN1CCCCC1)c1ccc(Cl)cc1,112%
3,O=C(NCCCNC(=O)OCc1ccc2c(Br)cc(Br)c(O)c2n1)OCc1ccc2c(Br)cc(Br)c(O)c2n1,5.95% (active)
4,Cc1ccc(N)c(O)c1,112%
5,COc1cc2c(=O)[nH]c3cc([N+](=O)[O-])ccc3c2cc1[N+](=O)[O-],32.2%
6,C/C=C/C1OC23CCCCC2C(C#N)(C(=N)O3)C1(C#N)C#N (centres undefined),49.1%
7,Cc1ccc(S(=O)(=O)NCCCNc2nccc(-c3c(-c4cccc(F)c4)nc4occn34)n2)cc1,87.9%
8,COc1ccc2c(c1)C(C)Cc1c(ncnc1-n1cnc3ccccc31)N2C (centres undefined),11.8%
9,Clc1ccccc1/C=N\Nc1ccccn1,90.5%
10,CC(C)C1=NOC(=O)C1=Cc1cn(-c2ccccc2)nc1-c1cccc([N+](=O)[O-])c1,-20.9% (active)
11,CC(C)C1=NOC(=O)C1=Cc1cn(-c2cccnc2)nc1-c1ccccc1,-22.5% (active)
12,O=C1COCCN1c1ccc(NCc2cn(Cc3ccccc3)c3ccccc23)cc1,58.3%
13,COc1ccc(N(c2nc(-c3ccc([N+](=O)[O-])cc3)cs2)C(C)C)cc1,66.5%
14,OC(c1ccc(Cl)cc1)(c1ccc(Cl)cc1)C(O)(c1ccc(Cl)cc1)c1ccc(Cl)cc1,25.9%
15,O=C(NCc1ccc(Cn2c(=O)sn(-c3ccccc3)c2=O)cc1)OCc1ccc2c(Br)cc(Br)c(O)c2n1,4.62% (active)
16,O=S(=O)(NCCNc1nccc(-c2c(-c3cccc(F)c3)nc3occn23)n1)c1ccc(C(F)(F)F)cc1,88.3%
17,O=C(Nc1ccc(Cl)c(C(F)(F)F)c1)Nc1ccc(-c2cccnc2)cc1N1CCC(CO)CC1,2.35% (active)
18,O=C(CCNCc1ccccc1)c1ccccc1,109%

# Test system: RPMI-8226 leukemia
# Assay: as above
# Conditions: 10 µM unless noted
row,SMILES,growth
1,CCNc1cc2c(cc1Br)-c1ccccc1C2=O,100%
2,Cn1cc(-c2noc(-c3cn(C)c4ncccc34)n2)c2cc(Cl)ccc21,96.6%
3,N#Cc1ccc(-c2ccc(COc3ccc(CC4SC(=O)NC4=O)cc3)cc2)cc1 (centres undefined),48.5%
4,O=C(N[C@@H]1CCCc2ccccc21)[C@H](CCC(=O)N1CCN(C2CCCCC2)CC1)N1C(=O)[C@@H](N2C(=O)OC[C@@H]2c2ccccc2)[C@H]1/C=C/c1ccccc1,-13.9% (active)
5,CCOC(=O)/C(C#N)=C(\C)CCc1ccccc1,61.1%
6,COc1ccc(C(=O)CSc2nccc(Nc3ccc(C(=O)O)cc3)n2)cc1,109%
7,O=C(NCCCCCCCNC(=O)OCc1ccc2c(Cl)cc(Cl)c(O)c2n1)OCc1ccc2c(Cl)cc(Cl)c(O)c2n1,-15.5% (active)
8,CCN(CCO)CCC(=O)c1ccc([N+](=O)[O-])cc1,104%
9,CCOC(=O)COc1c(C)cc(SSc2cc(C)c(OCC(=O)OCC)c(C)c2)cc1C,90.6%
10,CC(C)C1=NOC(=O)C1=Cc1cn(-c2ccco2)nc1-c1ccccc1,6.57% (active)
11,CCOC(=O)Nc1ccc2c(c1)/C(=N\NC(=S)NC)c1ccccc1-2,58.7%
12,COc1ccc(/C=C(/C(=O)c2ccc(Cl)cc2)C(=O)C(F)(F)F)cc1,90.2%
13,O=[N+]([O-])c1cccc(N=NNc2cccc([N+](=O)[O-])c2)c1,86%
14,COc1ccc2c(c1)c(-c1noc(-c3cn(C)c4ncc(F)cc34)n1)cn2C,92.1%
15,CCn1cc(-c2ccnc(NCCNS(=O)(=O)c3cccc4ccccc34)c2)c(-c2cccc(O)c2)n1,74%
16,Cc1ccc(-c2cc(O)c(-c3ccc(C)cc3C)cc2O)c(C)c1,37.2%
17,CCc1ccc(-c2ccc(COc3ccc(CC4SC(=O)NC4=O)cc3)cc2)cc1 (centres undefined),57.5%
18,CCCn1ccnc1C(O)c1ccc(OCc2ccccc2)c(OC)c1 (centres undefined),93.9%
19,O=C(Nc1cc(F)cc2cccnc12)c1cnc(N2CCNCC2)cn1,93.1%

row,SMILES,growth
1,O=C(CCCSc1nc(-c2ccccc2)cc(-c2ccccc2)n1)NO,14.9%
2,O=C(CCN1CCCCC1)c1ccc(Cl)cc1,85.8%
3,O=C(NCCCNC(=O)OCc1ccc2c(Br)cc(Br)c(O)c2n1)OCc1ccc2c(Br)cc(Br)c(O)c2n1,-27.3% (active)
4,Cc1ccc(N)c(O)c1,61.9%
5,COc1cc2c(=O)[nH]c3cc([N+](=O)[O-])ccc3c2cc1[N+](=O)[O-],57.2%
6,C/C=C/C1OC23CCCCC2C(C#N)(C(=N)O3)C1(C#N)C#N (centres undefined),98.8%
7,Cc1ccc(S(=O)(=O)NCCCNc2nccc(-c3c(-c4cccc(F)c4)nc4occn34)n2)cc1,54.8%
8,COc1ccc2c(c1)C(C)Cc1c(ncnc1-n1cnc3ccccc31)N2C (centres undefined),26.5%
9,Clc1ccccc1/C=N\Nc1ccccn1,93.1%
10,CC(C)C1=NOC(=O)C1=Cc1cn(-c2ccccc2)nc1-c1cccc([N+](=O)[O-])c1,-26.8% (active)
11,CC(C)C1=NOC(=O)C1=Cc1cn(-c2cccnc2)nc1-c1ccccc1,-16.6% (active)
12,O=C1COCCN1c1ccc(NCc2cn(Cc3ccccc3)c3ccccc23)cc1,86.8%
13,COc1ccc(N(c2nc(-c3ccc([N+](=O)[O-])cc3)cs2)C(C)C)cc1,52.7%
14,OC(c1ccc(Cl)cc1)(c1ccc(Cl)cc1)C(O)(c1ccc(Cl)cc1)c1ccc(Cl)cc1,30.8%
15,O=C(NCc1ccc(Cn2c(=O)sn(-c3ccccc3)c2=O)cc1)OCc1ccc2c(Br)cc(Br)c(O)c2n1,-17.7% (active)
16,O=S(=O)(NCCNc1nccc(-c2c(-c3cccc(F)c3)nc3occn23)n1)c1ccc(C(F)(F)F)cc1,75.5%
17,O=C(Nc1ccc(Cl)c(C(F)(F)F)c1)Nc1ccc(-c2cccnc2)cc1N1CCC(CO)CC1,12.1%
18,O=C(CCNCc1ccccc1)c1ccccc1,105%
